# In PubChem BioAssay:
# Active and inactive are the calls of the source.
# What was measured:
# [1] = test system: Human papillomavirus type 1a protein E7 (residues 44-93); assay: small molecules binding HPV E7 44-93 – biochemical, small-molecule microarray, residues 44-93, 635 nm fluorescence, primary screen (AID 1108); conditions: fluorescence 635 nm, higher = more signal;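 further: E7 fragment applied at 1 µg/mL in TBST for 1 h at 4 C; score combines spot fluorescence with its signal to noise ratio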
# [2] = hepatitis C replication reporter changes, two-sided – Huh7 cells, luciferase reporter, HCV replication inhibitor project, primary screen (AID 1109); conditions: Huh7 HCV replicon luciferase reporter, 48 h; higher = more signal;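 further: huh7 hepatoma cells harbouring a luciferase neomycin HCV replicon reporter; luciferase luminescence as measure of HCV replicon replication; test concentration not given here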
# [3] = target: Left-right determination factor 2 (Homo sapiens) (UniProt O00292); assay: small molecules binding LEFTY2 protein – biochemical, small-molecule microarray, 635 nm fluorescence scan, primary screen (AID 1110); conditions: higher = more signal
# Sequence of Left-right determination factor 2 (Homo sapiens) (O00292 whole entry, looked up): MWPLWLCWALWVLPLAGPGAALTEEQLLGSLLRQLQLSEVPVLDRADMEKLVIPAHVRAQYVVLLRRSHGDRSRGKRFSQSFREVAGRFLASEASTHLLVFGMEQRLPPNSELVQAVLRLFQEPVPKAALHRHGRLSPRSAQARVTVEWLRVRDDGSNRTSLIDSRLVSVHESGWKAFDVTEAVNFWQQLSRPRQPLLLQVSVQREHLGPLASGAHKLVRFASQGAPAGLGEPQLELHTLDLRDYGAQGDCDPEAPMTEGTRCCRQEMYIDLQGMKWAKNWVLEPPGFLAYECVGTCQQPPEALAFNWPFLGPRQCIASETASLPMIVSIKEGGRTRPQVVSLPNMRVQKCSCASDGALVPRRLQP
# [4] = target: Calmodulin-1 (Homo sapiens) (UniProt P0DP23); assay: small molecules binding calmodulin-1 with EGTA – biochemical, small-molecule microarray, Cy5-labelled CALM1, profiling panel (AID 1111); conditions: Cy5-CALM1 binding fluorescence, higher = more signal;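 further: labelled calmodulin applied in Tris saline Tween buffer holding calcium plus EGTA and DTT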
# [5] = target: Calmodulin-1 (Homo sapiens) (UniProt P0DP23); assay: small molecules binding Ca-loaded calmodulin-1 – biochemical, small-molecule microarray, Cy5-labelled CALM1, plus calcium, artefact control for SMM control-protein annotation, profiling panel (AID 1112); conditions: Cy5-CALM1 binding fluorescence, higher = more signal;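 further: score merges spot fluorescence with signal to noise from triplicate slides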
# [6] = probe aWnt5a binding to arrayed compounds – biochemical, biotinylated probe, 635/667 nm fluorescence, primary screen (AID 1113); conditions: small-molecule microarray, higher = more signal;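 further: score merges 667 nm fluorescence intensity with signal-to-noise per printed feature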
# [7] = probe aShh binding to arrayed compounds – biochemical, biotinylated probe, 635/667 nm fluorescence, primary screen (AID 1114); conditions: small-molecule microarray, higher = more signal;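 further: probe is biotin-labelled aShh protein from a stem cell growth factor screen; measures binding of labelled protein to compounds printed on the slide; score merges feature fluorescence at 667 nm with signal-to-noise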
# [8] = probe aNog binding to arrayed compounds – biochemical, biotinylated probe, 635/667 nm fluorescence, primary screen (AID 1115); conditions: small-molecule microarray, higher = more signal;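 further: probe is biotinylated aNog protein used at 0.15 µg/mL for 1 h at 4 C; z-score combines 667 nm fluorescence of each spot with its signal to noise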
# [9] = target: Torsin-1A-interacting protein 1 (Homo sapiens) (UniProt Q5JTV8); assay: compound microarray binding of lysate hLAP1 – cell lysate, small-molecule microarray, COS7 lysate, 635/667 nm fluorescence, primary screen (AID 1116); conditions: 635 nm fluorescence, higher = more signal
# Sequence of Torsin-1A-interacting protein 1 (Homo sapiens) (Q5JTV8 whole entry, looked up): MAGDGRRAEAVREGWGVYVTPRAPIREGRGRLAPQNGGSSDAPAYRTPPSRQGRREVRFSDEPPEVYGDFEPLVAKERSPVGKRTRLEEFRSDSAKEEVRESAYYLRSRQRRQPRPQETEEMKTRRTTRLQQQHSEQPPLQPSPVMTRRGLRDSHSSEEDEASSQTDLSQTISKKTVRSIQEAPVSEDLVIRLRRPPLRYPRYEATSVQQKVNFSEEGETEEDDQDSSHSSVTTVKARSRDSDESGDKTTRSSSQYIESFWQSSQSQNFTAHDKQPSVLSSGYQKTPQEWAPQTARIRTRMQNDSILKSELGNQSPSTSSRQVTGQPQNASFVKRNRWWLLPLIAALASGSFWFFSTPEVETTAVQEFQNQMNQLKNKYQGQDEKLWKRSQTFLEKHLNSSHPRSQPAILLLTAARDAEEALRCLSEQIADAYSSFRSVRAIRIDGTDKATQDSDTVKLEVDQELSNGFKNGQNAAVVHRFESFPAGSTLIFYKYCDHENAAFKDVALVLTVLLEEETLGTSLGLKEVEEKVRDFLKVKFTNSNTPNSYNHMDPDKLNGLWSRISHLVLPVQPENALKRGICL
# [10] = target: Alpha-bungarotoxin (Bungarus multicinctus) (UniProt P60615); assay: compounds binding labelled alpha-BTX control protein – biochemical, small-molecule microarray, Alexa647 label, 635/667 nm fluorescence, artefact control for SMM control protein annotation, profiling panel (AID 1117); conditions: alpha-BTX-A647 binding fluorescence, higher = more signal
# Sequence of Alpha-bungarotoxin (Bungarus multicinctus) (P60615 whole entry, looked up): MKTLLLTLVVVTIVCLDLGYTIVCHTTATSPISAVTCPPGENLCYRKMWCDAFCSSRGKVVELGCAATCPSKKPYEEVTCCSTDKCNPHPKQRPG
# [11] = target: Albumin (Bos taurus) (UniProt P02769); assay: compounds binding labelled BSA control protein – biochemical, small-molecule microarray, Alexa647 label, 635/667 nm fluorescence, artefact control for SMM control protein annotation, profiling panel (AID 1118); conditions: BSA-A647 binding, fluorescence 635 nm, higher = more signal;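 further: score merges 667 nm emission intensity and signal-to-noise per printed compound spot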
# Sequence of Albumin (Bos taurus) (P02769 whole entry, looked up): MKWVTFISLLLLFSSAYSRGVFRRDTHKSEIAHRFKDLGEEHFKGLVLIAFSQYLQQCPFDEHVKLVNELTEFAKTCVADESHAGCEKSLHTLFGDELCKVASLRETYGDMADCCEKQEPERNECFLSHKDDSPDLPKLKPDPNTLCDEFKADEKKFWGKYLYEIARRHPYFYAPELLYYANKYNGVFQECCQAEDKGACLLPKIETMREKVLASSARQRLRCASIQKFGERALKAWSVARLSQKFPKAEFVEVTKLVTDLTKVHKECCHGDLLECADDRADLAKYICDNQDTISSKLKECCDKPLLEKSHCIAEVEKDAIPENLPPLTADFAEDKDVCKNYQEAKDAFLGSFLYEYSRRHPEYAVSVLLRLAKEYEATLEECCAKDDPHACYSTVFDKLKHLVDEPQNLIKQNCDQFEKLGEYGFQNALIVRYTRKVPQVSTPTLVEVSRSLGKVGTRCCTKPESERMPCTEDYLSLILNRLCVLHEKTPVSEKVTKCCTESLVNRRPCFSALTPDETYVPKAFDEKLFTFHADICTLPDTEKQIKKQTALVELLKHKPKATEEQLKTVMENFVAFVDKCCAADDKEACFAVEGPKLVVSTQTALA
# [12] = probe aXIP binding to arrayed compounds – biochemical, NeuroSMM set, 635/667 nm fluorescence, primary screen (AID 1119); conditions: small-molecule microarray, higher = more signal, called active from +8 up or from −8 down;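 further: probe is the protein aXip251-270 applied at 1 µg/mL to compound-printed slides; binding of probe to printed compounds measured as 667 nm fluorescence plus signal to noise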
# [13] = probe aNOTCH3 binding on compound microarray – biochemical, small-molecule microarray, 635/667 nm fluorescence, primary screen (AID 1120); conditions: higher = more signal;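 further: probe is a biotin-tagged antibody raised against NOTCH3 rather than NOTCH3 protein; score merges spot fluorescence near 667 nm with spot signal to noise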
# [14] = probe aNOTCH2 binding on compound microarray – biochemical, small-molecule microarray, 635/667 nm fluorescence, primary screen (AID 1121); conditions: higher = more signal;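 further: score merges feature fluorescence read at 667 nm with its signal to noise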
# [15] = target: Carbonic anhydrase 2 (Homo sapiens) (UniProt P00918); assay: compounds binding carbonic anhydrase 2 – biochemical, small-molecule microarray, Alexa647-labelled CAII, profiling panel (AID 1122); conditions: CAII-A647 binding fluorescence, higher = more signal
# [16] = COS7 lysate on small-molecule microarray, probe aHis, 635 nm (AID 1123); conditions: COS7 cell lysate, fluorescence, higher = more signal;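 further: z-score combines 667nm fluorescence intensity with signal-to-noise per printed compound spot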
# [17] = probe aLAP1 signal on lysate-treated microarray – cell lysate, small-molecule microarray, COS7 lysate, primary screen (AID 1124); conditions: probe aLAP1, fluorescence, higher = more signal;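 further: lysate comes from COS7 cells expressing LAP1 and is applied at 0.3 µg/mL; score merges spot fluorescence near 667 nm with signal-to-noise over triplicate slides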
# [18] = test system: Sam68 (KHDRBS1); assay: compounds binding KHDRBS1 protein – biochemical, small-molecule microarray, 635 nm fluorescence, primary screen (AID 1125); conditions: higher = more signal;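 further: score merges 667 nm channel intensity with signal to noise over triplicate slides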
# [19] = test system: Chordin-like protein 2 (CHRDL2); assay: compounds binding chordin-like 2 – biochemical, small-molecule microarray, 635 nm fluorescence, primary screen (AID 1126); conditions: fluorescence 635 nm, higher = more signal;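 further: printed compound slides probed with Chrdl2 protein at 4 µg/mL for 1 h at 4 C; score merges 667 nm emission intensity with signal to noise over three replicate slides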
# [20] = target: Concanavalin-A (Canavalia ensiformis) (UniProt P02866); assay: compounds binding concanavalin A lectin – biochemical, small-molecule microarray, Alexa647 label, 635 nm, artefact control for SMM control protein annotation, primary screen (AID 1127); conditions: ConA-A647 binding fluorescence, higher = more signal;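 further: z combines 667 nm emission intensity with signal-to-noise across three replicate slides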
# Sequence of Concanavalin-A (Canavalia ensiformis) (P02866 whole entry, looked up): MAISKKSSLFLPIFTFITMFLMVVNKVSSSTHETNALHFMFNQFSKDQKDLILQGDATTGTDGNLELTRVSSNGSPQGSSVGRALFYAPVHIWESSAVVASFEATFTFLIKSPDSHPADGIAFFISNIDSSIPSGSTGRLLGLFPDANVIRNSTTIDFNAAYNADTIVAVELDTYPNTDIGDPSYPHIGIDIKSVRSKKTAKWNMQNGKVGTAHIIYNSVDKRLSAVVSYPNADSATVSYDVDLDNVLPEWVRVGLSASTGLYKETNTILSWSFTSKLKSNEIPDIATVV
SMILES,composite z-score [1],z-score [2],composite z-score [3],composite z-score [4],composite z-score [5],composite z-score [6],composite z-score [7],composite z-score [8],composite z-score [9],composite z-score [10],composite z-score [11],composite Z-score [12],composite z-score [13],composite z-score [14],composite z-score [15],composite z-score [16],composite z-score [17],composite z-score [18],composite z-score [19],composite z-score [20]
COc1cc(C(O)C2C=CC3C(=O)N(C)C(=O)C3N2NC(=O)OC(C)(C)C)cc(OC)c1OC (stereo not given),0.968,-0.639,0.0493,1.34,0.12,0.343,0.848,1.6,0.102,0.312,1.03,0.523 (inactive),0.576,0.46,0.682,2.63,0.954,1.26,-0.217,0.92
COCCOC(=O)N1C(=O)[C@@]2(c3cc(C#Cc4ccc(OC)cc4)ccc31)[C@H](C(=O)N1CCc3cc(OC)c(OC)cc3C1)[C@H]1C(=O)O[C@H](c3ccccc3)[C@H](c3ccccc3)N1[C@@H]2c1ccc(OCCO)cc1,0.577,-0.195,0.516,1.24,0.897,-0.0482,-0.138,0.0637,0.247,1.41,-0.121,-0.527 (inactive),0.0271,-0.149,0.22,-0.0346,0.0459,1.23,0.598,1.09
O=C1N(Cc2ccccc2)c2ccccc2[C@H]2OC(c3ccc(OCCCO)cc3)=N[C@@]12CCS(=O)(=O)c1ccccc1,1.46,-2.22,0.479,1.76,-0.465,0.0317,0.435,0.347,0.557,0.977,0.273,-0.313 (inactive),0.0538,-0.112,0.692,2.83,0.948,1.29,0.376,0.54
C=CCOC(=O)[C@@H]1[C@H]2C(=O)O[C@H](c3ccccc3)[C@H](c3ccccc3)N2[C@H](c2ccc(OCCOC(=O)[C@H]3C[C@H]4C(=O)N[C@@H](Cc5ccccc5)C(=O)N4[C@H]3c3cccc(OCCO)c3)cc2)[C@@]12C(=O)Nc1ccc(I)cc12,0.88,-2.08,0.413,-0.573,-0.771,-0.0161,0.116,0.749,1.29,1.03,-0.868,0.111 (inactive),0.319,-0.103,0.344,0.798,0.331,1.31,1,1.11
CC(C)C(CO)N1C(=O)[C@@H]2[C@H]3C(=O)OCC=C[C@H]3OC23C=CCN(CCN2CCOCC2)C(=O)[C@@H]13 (stereo not given in full),-0.0831,-0.911,-0.0025,-0.229,-1.32,-0.176,-0.0709,-0.0719,-0.128,0.451,-0.36,-0.0157 (inactive),-0.125,-0.164,-0.111,-0.332,-0.0765,0.0784,0.446,0.166
C[N+](C)(C)CCCCCCNC(=O)[C@H]1C[C@H]2C(=O)N3CCC[C@H]3C(=O)N2[C@H]1c1cccc(OCCO)c1,0.809,0.609,1.46,-0.205,-1.14,-0.135,0.171,-0.381,1.67,0.0895,-0.564,0.491 (inactive),0.398,-0.0135,0.662,1.73,0.787,0.976,1.03,1.15
C=CCNC(=O)[C@@H]1[C@H]2C(=O)O[C@H](c3ccccc3)[C@H](c3ccccc3)N2[C@H](c2ccc(O)cc2)[C@@]12C(=O)Nc1ccc(C#CCCO)cc12,-0.379,-0.439,-0.144,-0.0464,0.0653,-0.0792,-0.484,-0.372,-0.275,-0.04,0.803,-0.588 (inactive),-0.186,-0.149,0.761,1.55,0.71,0.277,-1.31,0.0196
COc1ccc([Si](C)(C)[C@@H]2[C@@H](CCO)O[C@]3(C(=O)N(Cc4ccccc4)c4ccc(N5C(=O)COc6ccccc65)cc43)[C@H]2C)cc1,1.23,-4.11,0.0529,0.953,0.838,-0.129,-0.0626,-0.194,0.462,0.31,0.187,0.685 (inactive),-0.0077,-0.0731,0.426,0.841,0.719,0.929,-0.237,0.822
COCCOC(=O)N1C(=O)[C@@]2(c3cc(C#Cc4ccc(OC)cc4)ccc31)[C@H](C(=O)N1CCc3cc(OC)c(OC)cc3C1)[C@H]1C(=O)O[C@H](c3ccccc3)[C@H](c3ccccc3)N1[C@@H]2c1ccc(O)cc1,1.13,-0.246,0.582,0.111,-0.575,0.0088,0.191,-0.407,0.575,1.78,-0.237,-0.0164 (inactive),0.436,0.357,0.282,0.853,0.844,1.28,0.805,1.16
C[C@H]1ON(c2ccccc2)[C@@H](c2ccccc2)[C@@H]1C(=O)N1C(=O)OC[C@@H]1c1ccccc1,0.184,-0.432,0.521,-0.238,-0.162,-0.134,-0.251,-0.0855,0.357,-0.1,0.0537,1.2 (inactive),-0.0493,-0.118,0.259,0.46,-0.0222,0.44,0.424,0.0565
COC(=O)[C@@]1(Cc2ccccc2)[C@H]2c3cc(C(=O)N4CCCC4)n(Cc4ccc(OC(F)(F)F)cc4)c3C[C@H]2CN1C(=O)c1ccccc1,1.41,-1.95,-0.782,2.31,1.41,0.583,1.12,1.69,0.867,1.35,0.963,-0.56 (inactive),0.772,0.509,0.461,2.44,0.498,1.31,-0.488,1.16
CC(C)CCC[C@@H](C)[C@H]1CC[C@@]2(C)C3=C(CC[C@]12C)[C@@]1(C)CC[C@H](OC(=O)c2ccc(N)cc2)C(C)(C)C1CC3 (stereo not given in full),0.609,0.0533,1.2,-0.137,-0.674,-0.0545,0.768,-0.427,0.282,0.0506,0.0881,-0.196 (inactive),0.0406,-0.207,0.0778,-0.221,-0.252,0.401,0.456,0.462
CCOC(=O)C1=CC[C@@H](c2cccc(Br)c2)N(S(=O)(=O)c2ccc(C)cc2)[C@H]1c1ccc([N+](=O)[O-])cc1,1.42,-0.802,0.868,0.855,0.69,0.0433,-0.138,0.822,1.1,1.05,0.861,0.338 (inactive),0.0116,-0.0856,0.586,2.45,0.885,1.08,0.625,1
O=C1c2ccccc2[C@](Cc2ccccc2I)(C(=O)NC2CC2)[C@H](c2ccc(CO)cc2)N1Cc1ccccc1Cl,1.06,-1.4,-0.112,0.638,0.61,-0.0701,0.755,0.139,0.747,0.09,0.0646,-0.057 (inactive),0.265,0.0563,0.574,1.93,0.696,1.31,0.0424,0.997
CCCCC(CC)C(O)C1C=CC2C(=O)NC(=O)C2N1Nc1ccccn1 (stereo not given),1.46,-0.201,0.0645,1.07,0.431,0.0919,-0.119,1.19,0.927,1.36,0.806,0.975 (inactive),0.0866,-0.0071,0.677,2.53,0.321,1.27,-0.105,0.86
C[N+](C)(C)CCCCCCNC(=O)[C@@H]1C[C@@H]2C(=O)NCC(=O)N2[C@@H]1c1cccc(OCCO)c1,0.891,1.99,0.695,0.21,-0.359,-0.18,-0.333,-0.0317,0.602,1.96,-0.205,0.605 (inactive),-0.0338,-0.14,0.656,1.1,-0.426,0.73,1.31,1.15
COCCOC(=O)N1C(=O)[C@@]2(c3cc(C#CCNC(N)=O)ccc31)[C@H](C(=O)N1CCCCCCC1)[C@H]1C(=O)O[C@H](c3ccccc3)[C@H](c3ccccc3)N1[C@@H]2c1ccc(OCCO)cc1,0.748,-0.431,0.277,1.13,0.801,0.0075,-0.138,-0.118,0.263,1.09,0.27,0.32 (inactive),0.331,0.0245,0.244,0.46,1.32,0.653,0.298,0.979
CN(C)CCCN1C(=O)[C@@]2(Cc3ccccc31)c1ccccc1C(=O)N(Cc1ccccc1)[C@H]2c1ccc(CO)cc1,0.118,-1.2,-0.0359,0.505,-0.258,-0.252,-0.289,-0.288,-0.123,0.648,-0.153,0.634 (inactive),-0.109,-0.181,-0.0077,-0.258,-0.485,0.347,0.757,0.544
CCCC[C@H]1OB(O)C[C@H]2C1=C(COc1ccccc1)Cn1c(=O)n(-c3ccccc3)c(=O)n12,1.03,-0.917,0.375,0.292,-0.0404,-0.186,-0.16,-0.555,0.654,-0.334,0.196,0.131 (inactive),0.0705,-0.114,0.247,1.1,0.0367,1.14,0.357,0.501
O=C1C2C=CC(C(O)c3cccc4ccccc34)N(Nc3ccccc3)C2C(=O)N1c1ccccc1 (stereo not given),1.38,-1.29,0.321,0.972,-0.8,0.0725,0.424,1.05,0.759,2.06,0.571,0.739 (inactive),0.277,0.0312,0.655,2.28,1.47,0.983,0.724,0.89
